From the supplement of paper PMC10646978
± gives the standard deviation.

Assays:
Details in all cases: modulator concentration 10 µM
[1] = tested on: RAW-Dual (murine macrophage reporter line); experiment: NF-kB reporter (SEAP) activity fold change vs agonist alone; higher = enhanced NF-kB activity
Outline: (§1)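 In 384-well plates holding 50 000 RAW-Dual murine macrophage reporter cells per well, compound at 10 μM final was pre-incubated for 1 hour at 37 °C, after which a PRR agonist was added overnight. Supernatant SEAP read with QUANTI-Blue at 620 nm absorbance reported NF-κB, and Lucia luciferase read with QUANTI-Luc luminescence reported IRF. Fold change values come from dividing each reporter signal by the mean of agonist-only control wells on the same plate, averaged over replicate plates with propagated errors.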

[2] = tested on: RAW-Dual (murine macrophage reporter line); experiment: IRF reporter (Lucia luciferase) activity fold change vs agonist alone; higher = enhanced IRF activity
Outline: as §1

[3] = tested on: RAW-Dual (murine macrophage reporter line); experiment: viability score (confluency relative to resting cells, overnight) (fraction); higher = more viable, active = viable (0.7 or more)
Outline: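 RAW-Dual macrophages in 384-well plates were treated overnight with compound at 10 μM final. IncuCyte imaging recorded confluency, and IncuCyte software built two confluency masks across every imaged well. The viability score expresses confluency relative to resting cells and was judged against a cutoff, which a compound met only if both masks exceeded 70% of resting cells.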

[4] = agonist: CpG ODN 1826 0.5 ug/mL

Row | SMILES | NF-kB reporter [1, 4] | NF-kB reporter ([1]; agonist: LPS 0.1 ug/mL) | NF-kB reporter ([1]; agonist: MPLA […]) | IRF reporter ([2]; agonist: 3'3'-cGAMP 10 ug/mL) | IRF reporter ([2]; agonist: LPS 0.1 ug/mL) | IRF reporter ([2]; agonist: MPLA […]) | viability score [3]
1 | CC(C)Cn1cc(Cl)c(=O)n(CC(C)C)c1=O | 1.12 ± 0.068 | 1 ± 0.11 | 1.01 ± 0.056 | 1.03 ± 0.037 | 1 ± 0.066 | 0.991 ± 0.19 | 0.996 (active)
2 | CN(C)C(=O)COC(=O)Cc1ccc(OC(=O)c2ccc(NC(=N)N)cc2)cc1.CS(=O)(=O)O | 1.04 ± 0.045 | 0.913 ± 0.083 | 1.01 ± 0.079 | 1.07 ± 0.049 | 1.21 ± 0.22 | 1.25 ± 0.4 | 0.829 (active)
3 | Cc1cccc(-c2nn3c(c2-c2ccnc4ccc(C(N)=O)cc24)CCC3)n1 | 1.08 ± 0.046 | 1.22 ± 0.1 | 1.46 ± 0.12 | 0.903 ± 0.042 | 0.976 ± 0.16 | 1.12 ± 0.28 | 0.99 (active)
4 | Oc1c2c(nc3cc(-c4ccc(Br)cc4)nn13)CCS2 | 1.06 ± 0.084 | 1.04 ± 0.064 | 0.857 ± 0.082 | 0.857 ± 0.03 | 1.19 ± 0.16 | 0.921 ± 0.2 | 1.01 (active)
5 | CC[C@@]1(O)C(=O)OCc2c1cc1n(c2=O)Cc2cc3c(CN(C)C)c(O)ccc3nc2-1 [Prestw-1196] | 2.33 ± 0.13 | 1.27 ± 0.08 | 2.43 ± 0.16 | 2.88 ± 0.099 | 3.79 ± 0.35 | 3.07 ± 0.43 | 0.689 (inactive)
6 | Cc1ccc(Sc2c(C)nn(-c3ccccc3)c2OC(=O)C(C)(C)C)cc1 | 0.74 ± 0.07 | 0.87 ± 0.075 | 0.928 ± 0.12 | 0.557 ± 0.031 | 1.08 ± 0.1 | 1.03 ± 0.19 | 0.963 (active)
7 | CCc1cccc2c3c([nH]c12)C(CC)(CC(=O)O)OCC3 (configuration not stated) [Prestw-231] | 0.957 ± 0.25 | 0.995 ± 0.066 | 1.19 ± 0.15 | 0.926 ± 0.039 | 1.24 ± 0.15 | 1.32 ± 0.24 | 0.989 (active)
8 | O=[N+]([O-])c1ccc2nc(Cl)sc2c1 | 1.71 ± 0.13 | 0.49 ± 0.039 | 0.338 ± 0.032 | 0.159 ± 0.02 | 0.223 ± 0.083 | 0.0921 ± 0.025 | 0.638 (inactive)
9 | Cn1nc2c(c1CNS(=O)(=O)CCC(F)(F)F)CCC2 | 0.93 ± 0.077 | 0.805 ± 0.064 | 1.17 ± 0.15 | 1.01 ± 0.049 | 1.32 ± 0.2 | 1.41 ± 0.49 | 0.981 (active)
10 | Cc1ccc(Nc2cc(N3CCCCC3)c(N)c3c2C(=O)c2ccccc2C3=O)cc1 | 1.26 ± 0.23 | 1.09 ± 0.067 | 0.964 ± 0.12 | 1 ± 0.057 | 1.56 ± 0.21 | 1.12 ± 0.12 | 0.996 (active)
11 | COc1ccc(C2=CC(=Cc3cccc(OC)c3OC)C(=O)O2)c(OC)c1 | 1.21 ± 0.3 | 1.06 ± 0.1 | 1.07 ± 0.086 | 1.04 ± 0.028 | 1.27 ± 0.18 | 1.16 ± 0.14 | 1 (active)
12 | CCOc1nc2cccc(C(=O)O)c2n1Cc1ccc(-c2ccccc2-c2nnn[nH]2)cc1 [Prestw-1258] | 1.29 ± 0.26 | 1.16 ± 0.11 | 0.925 ± 0.074 | 0.918 ± 0.029 | 0.914 ± 0.093 | 1.14 ± 0.14 | 0.995 (active)
13 | CN1CCN(c2nc(C3=C(c4c[nH]c5ccccc45)C(=O)NC3=O)c3ccccc3n2)CC1 | 0.748 ± 0.034 | 0.961 ± 0.081 | 1.21 ± 0.071 | 0.798 ± 0.041 | 1.14 ± 0.24 | 1.17 ± 0.32 | 0.988 (active)
14 | CNC(=O)c1cccc(-c2noc(C3CN(C(=O)NC4CCCCC4)C3)n2)c1 | 1.06 ± 0.053 | 1.11 ± 0.11 | 1.03 ± 0.091 | 1.06 ± 0.065 | 1.21 ± 0.1 | 1.17 ± 0.13 | 1 (active)
15 | COc1ccc(C2CC(=O)C(=Cc3c[nH]c4ccccc34)C(=O)C2)cc1 (configuration not stated) | 0.91 ± 0.055 | 1.04 ± 0.11 | 0.905 ± 0.08 | 0.76 ± 0.04 | 1.25 ± 0.11 | 1.1 ± 0.13 | 0.991 (active)
16 | CC(C)c1nc(CN(C)C(=O)N[C@@H](CCN2CCOCC2)C(=O)N[C@H](CC[C@H](Cc2ccccc2)NC(=O)OCc2cncs2)Cc2ccccc2)cs1 | 1.29 ± 0.073 | 0.959 ± 0.076 | 1.14 ± 0.036 | 0.687 ± 0.032 | 0.842 ± 0.11 | 0.839 ± 0.18 | 1 (active)
17 | CC(=O)N1N=C(c2ccc(N(C)C)cc2)CC1c1ccccc1 (configuration not stated) | 0.932 ± 0.08 | 1.04 ± 0.073 | 1.01 ± 0.047 | 0.794 ± 0.048 | 1.01 ± 0.042 | 1.1 ± 0.072 | 1 (active)
18 | C[C@@H]1CCN(C(=O)CC#N)C[C@@H]1N(C)c1ncnc2[nH]ccc12 | 1.14 ± 0.15 | 0.694 ± 0.24 | 0.824 ± 0.064 | 0.337 ± 0.022 | 0.473 ± 0.098 | 0.654 ± 0.082 | 0.992 (active)
19 | CN1CCN(C(=O)c2cc(-c3ccccc3)nc3ccccc23)CC1 | 1.03 ± 0.11 | 0.906 ± 0.059 | 0.957 ± 0.043 | 0.941 ± 0.15 | 0.923 ± 0.051 | 0.884 ± 0.081 | 0.996 (active)
20 | Cc1cc(=O)n2c(-c3cccc(NC(=O)C4CCCO4)c3)csc2n1 (configuration not stated) | 1.25 ± 0.072 | 1.04 ± 0.089 | 1.01 ± 0.037 | 0.973 ± 0.093 | 1.04 ± 0.11 | 0.936 ± 0.18 | 0.999 (active)
21 | CCCCCCCCCCCC1=C(O)C(=O)C=C(O)C1=O | 0.901 ± 0.22 | 0.642 ± 0.034 | 0.675 ± 0.045 | 0.566 ± 0.019 | 0.823 ± 0.09 | 0.774 ± 0.086 | 0.167 (inactive)
22 | CC(=O)Nc1nc(C2CC2)cc(-c2ccco2)c1C#N | 1.38 ± 0.23 | 1.09 ± 0.09 | 1.02 ± 0.08 | 0.937 ± 0.026 | 1.16 ± 0.12 | 1.17 ± 0.12 | 1 (active)
23 | O=C(Nc1nccs1)c1ccc2c(c1)C(=O)N(CC1CCCO1)C2=O (configuration not stated) | 1.12 ± 0.11 | 0.919 ± 0.088 | 0.975 ± 0.028 | 0.997 ± 0.037 | 1.04 ± 0.054 | 1.14 ± 0.13 | 0.997 (active)
24 | Cc1ccc(C(=O)NC(=Cc2ccccc2)C(=O)NCCCn2ccnc2)cc1 | 0.949 ± 0.077 | 1.03 ± 0.069 | 0.907 ± 0.083 | 1.01 ± 0.045 | 1.45 ± 0.25 | 1.12 ± 0.074 | 1.01 (active)
25 | CCC(C)C(=O)OC1CCC=C2C=CC(C)C(CCC3CC(O)CC(=O)O3)C21 (configuration not stated) | 0.946 ± 0.11 | 0.83 ± 0.061 | 1 ± 0.094 | 0.941 ± 0.046 | 1.24 ± 0.23 | 1.33 ± 0.32 | 1.05 (active)
26 | O=C(O)CCCNc1c(C(=O)Nc2ccc(Cl)cc2)cc([N+](=O)[O-])cc1[N+](=O)[O-] | 0.817 ± 0.065 | 0.813 ± 0.057 | 0.942 ± 0.049 | 0.629 ± 0.022 | 1.11 ± 0.12 | 1.42 ± 0.24 | 0.511 (inactive)
